# Several values for one entry are separate records, joined by “and”; a condition that tells them apart may be missing. Equal values may be shown once. Inconclusive results are not listed. Activity calls are given as the source filed them. Rule for the calls, unless noted: active = hit-call score of the fitted dose curve at least 0.9, where 1 is the maximum; inconclusive = response in the unintended direction; inactive = score below 0.9.
# Key:
# [1] = molecular target: human Androgen Receptor (AR), AR (gene 367) (UniProt P10275); experiment: NVS_NR_hAR: NovaScreen (NVS) Nuclear Receptor Binding Assay for human Androgen Receptor (AR) (AID 2283332)
# Description: NVS_NR_hAR is a biochemical, single-readout assay that uses extracted gene-proteins from LnCAP in a cell-free assay. Measurements were taken 20 hours after chemical dosing in a 96-well plate.NVS_NR_hAR is one of one assay component(s) measured or calculated from the NVS_NR_hAR assay. It is designed to make measurements of radioligand binding, a form of binding reporter, as detected with scintillation counting signals by Lysate-based radiodetection technology.Data from the assay component NVS_NR_hAR was analyzed into 1 assay endpoint. This assay endpoint, NVS_NR_hAR, was analyzed in the positive analysis fitting direction relative to DMSO as the negative control and baseline of activity. […] Furthermore, this assay endpoint can be referred to as a primary readout, because the performed assay has only produced 1 assay endpoint. […]
# Binding assays used specific radioligands (tritiated, iodinated) with non-radioactive competitive displacement ligands in agonist or antagonist protocols (as indicated) and various reference compounds and inhibitors to titrate specific binding to receptors and transporters. Most enzyme assays (CYPs, kinases, phosphatases, proteases, HDACs) used recombinant protein and specific substrates (fluorescence mostly, some colorimetric and radioactive) and inhibitors, followed by a biochemical separation of substrate and product. […]
# [2] = molecular target: Voltage-gated inwardly rectifying potassium channel KCNH2 (Homo sapiens) (UniProt Q12809); experiment: NVS_IC_hKhERGCh: NovaScreen (NVS) Ion Channel Assay for human Potassium Channel ERG (KhERGCh) (AID 2283333)
# Procedure, shortened: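 Membranes from CHO cells expressing human ERG; displacement of radioligand measured by filtration and scintillation after 0.75 h. Single-concentration duplicate screen at 25 uM, then concentration-response for actives; DMSO baseline.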
# [3] = molecular target: Glutamate receptor ionotropic, kainate 1 (Rattus norvegicus) (UniProt P22756); experiment: NVS_IC_rKAR: NovaScreen (NVS) Ion Channel Assay for rat Kainic Acid Receptors (KAR) (AID 2283334; active = hit-call score of the fitted dose curve at least 0.9, where 1 is the maximum; inactive = score below 0.9)
# Procedure, shortened: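 Rat forebrain membrane preparation incubated 1 h with radioligand and test chemical; bound signal read by filtration and scintillation. Single-concentration screen at 25 uM, then concentration series to 50 uM maximum.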
# [4] = NVS_IC_rCaBTZCHL: NovaScreen (NVS) Ion Channel Assay for Calcium Channel, Type L, Benzothiazepine Site (CaBTZCHL) (AID 2283337)
# Procedure, shortened: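 Rat cortical membrane preparation, cell-free. Radioligand displaced by test chemical; 1.5 h incubation; filtration, scintillation count. DMSO = negative control/baseline. Primary: duplicate, 25 uM; secondary: concentration series.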
# [5] = molecular target: rat Gamma-Aminobutyric Acid Type A Receptor BDZ, alpha 6 site (GABARa6), Gabra6 (gene 29708) (UniProt P30191); experiment: NVS_LGIC_rGABARa6: NovaScreen (NVS) Ligand-Gated Ion Channel Assay for rat Gamma-Aminobutyric Acid Type A Receptor BDZ, alpha 6 site (GABARa6) (AID 2283339)
# Procedure, shortened: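 Actives from a 25 uM duplicate screen were retested in concentration series (max 50 uM). Specific radioligand displacement from rat cerebellar membranes was counted by filter-based scintillation at 1 h; DMSO served as baseline.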
# [6] = molecular target: rat Glutamate, MK-801 Agonist Site (GluNMDA_MK801), Grin1 (gene 24408) (UniProt P35439); experiment: NVS_LGIC_rGluNMDA_MK801_Agonist: NovaScreen (NVS) Ligand-Gated Ion Channel Assay for rat Glutamate, MK-801 Agonist Site (GluNMDA_MK801) (AID 2283340)
# Procedure, shortened: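 Rat forebrain membrane preparation; MK-801-site radioligand binding read by filtration and scintillation after 1.5 h. Single-point 25 uM duplicate screen, followed by singleton concentration series to 50 uM max; DMSO baseline.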
# [7] = molecular target: rat Glycine Receptor, Strychnine-sensitive (GlyRStrySens), Glra1 (gene 25674) (UniProt P07727); experiment: NVS_LGIC_rGlyRStrySens: NovaScreen (NVS) Ligand-Gated Ion Channel Assay for rat Glycine Receptor, Strychnine-sensitive (GlyRStrySens) (AID 2283341)
# Description: NVS_LGIC_rGlyRStrySens is a biochemical, single-readout assay that uses extracted gene-proteins from Rat spinal cord membranes in a tissue-based cell-free assay. Measurements were taken 1 hour after chemical dosing in a 48-well plate.NVS_LGIC_rGlyRStrySens is one of one assay component(s) measured or calculated from the NVS_LGIC_rGlyRStrySens assay. It is designed to make measurements of radioligand binding, a form of binding reporter, as detected with scintillation counting signals by Filter-based radiodetection technology.Data from the assay component NVS_LGIC_rGlyRStrySens was analyzed into 1 assay endpoint. This assay endpoint, NVS_LGIC_rGlyRStrySens, was analyzed in the positive analysis fitting direction relative to DMSO as the negative control and baseline of activity. Using a type of binding reporter, loss-of-signal activity can be used to understand changes in the binding as they relate to the gene Glra1. Furthermore, this assay endpoint can be referred to as a primary readout, because the performed assay has only produced 1 assay endpoint. To generalize the intended target to other relatable targets, this assay endpoint is annotated to the ion channel intended target family, where the subfamily is ligand-gated ion channel. […]
# human Androgen Receptor (AR), AR (gene 367), sequence (P10275 whole entry, looked up): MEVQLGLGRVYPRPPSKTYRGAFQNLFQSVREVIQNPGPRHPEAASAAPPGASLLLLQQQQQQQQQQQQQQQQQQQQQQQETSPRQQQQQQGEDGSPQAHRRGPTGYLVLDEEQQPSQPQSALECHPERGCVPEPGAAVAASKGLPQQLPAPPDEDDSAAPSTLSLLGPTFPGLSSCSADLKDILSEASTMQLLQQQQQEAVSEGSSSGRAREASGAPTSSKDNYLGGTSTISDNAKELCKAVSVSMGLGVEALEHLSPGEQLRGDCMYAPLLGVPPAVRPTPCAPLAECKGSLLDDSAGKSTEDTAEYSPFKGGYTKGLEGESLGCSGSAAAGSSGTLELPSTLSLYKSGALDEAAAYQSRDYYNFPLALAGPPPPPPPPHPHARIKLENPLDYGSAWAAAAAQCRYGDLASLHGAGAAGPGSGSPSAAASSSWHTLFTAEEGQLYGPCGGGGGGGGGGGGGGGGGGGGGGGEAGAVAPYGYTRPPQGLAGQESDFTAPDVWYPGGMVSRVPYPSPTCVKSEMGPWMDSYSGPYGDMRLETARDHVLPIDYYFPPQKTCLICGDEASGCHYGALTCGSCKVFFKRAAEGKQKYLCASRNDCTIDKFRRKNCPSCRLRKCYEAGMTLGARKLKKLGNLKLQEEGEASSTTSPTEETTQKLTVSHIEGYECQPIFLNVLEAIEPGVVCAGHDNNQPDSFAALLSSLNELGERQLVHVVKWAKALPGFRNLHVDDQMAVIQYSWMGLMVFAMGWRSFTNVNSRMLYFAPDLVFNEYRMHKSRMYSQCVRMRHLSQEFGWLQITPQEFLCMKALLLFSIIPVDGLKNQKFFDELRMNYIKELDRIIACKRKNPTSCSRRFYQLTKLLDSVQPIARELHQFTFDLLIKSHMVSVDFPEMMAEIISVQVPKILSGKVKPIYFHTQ
# rat Glycine Receptor, Strychnine-sensitive (GlyRStrySens), Glra1 (gene 25674), sequence (P07727 whole entry, looked up): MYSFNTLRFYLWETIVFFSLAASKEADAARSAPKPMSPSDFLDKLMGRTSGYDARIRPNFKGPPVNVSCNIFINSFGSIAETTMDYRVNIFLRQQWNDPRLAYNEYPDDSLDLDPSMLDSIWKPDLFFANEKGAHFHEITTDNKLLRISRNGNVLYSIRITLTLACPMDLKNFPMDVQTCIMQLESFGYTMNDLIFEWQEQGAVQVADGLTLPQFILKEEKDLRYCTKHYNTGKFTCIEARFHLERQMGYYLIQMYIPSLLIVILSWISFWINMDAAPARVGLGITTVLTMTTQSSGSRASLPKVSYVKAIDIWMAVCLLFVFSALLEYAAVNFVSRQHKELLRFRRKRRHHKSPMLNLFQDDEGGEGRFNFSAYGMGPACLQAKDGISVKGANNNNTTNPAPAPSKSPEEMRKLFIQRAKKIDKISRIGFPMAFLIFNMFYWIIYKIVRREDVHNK
# Voltage-gated inwardly rectifying potassium channel KCNH2 (Homo sapiens), sequence (Q12809 whole entry, looked up): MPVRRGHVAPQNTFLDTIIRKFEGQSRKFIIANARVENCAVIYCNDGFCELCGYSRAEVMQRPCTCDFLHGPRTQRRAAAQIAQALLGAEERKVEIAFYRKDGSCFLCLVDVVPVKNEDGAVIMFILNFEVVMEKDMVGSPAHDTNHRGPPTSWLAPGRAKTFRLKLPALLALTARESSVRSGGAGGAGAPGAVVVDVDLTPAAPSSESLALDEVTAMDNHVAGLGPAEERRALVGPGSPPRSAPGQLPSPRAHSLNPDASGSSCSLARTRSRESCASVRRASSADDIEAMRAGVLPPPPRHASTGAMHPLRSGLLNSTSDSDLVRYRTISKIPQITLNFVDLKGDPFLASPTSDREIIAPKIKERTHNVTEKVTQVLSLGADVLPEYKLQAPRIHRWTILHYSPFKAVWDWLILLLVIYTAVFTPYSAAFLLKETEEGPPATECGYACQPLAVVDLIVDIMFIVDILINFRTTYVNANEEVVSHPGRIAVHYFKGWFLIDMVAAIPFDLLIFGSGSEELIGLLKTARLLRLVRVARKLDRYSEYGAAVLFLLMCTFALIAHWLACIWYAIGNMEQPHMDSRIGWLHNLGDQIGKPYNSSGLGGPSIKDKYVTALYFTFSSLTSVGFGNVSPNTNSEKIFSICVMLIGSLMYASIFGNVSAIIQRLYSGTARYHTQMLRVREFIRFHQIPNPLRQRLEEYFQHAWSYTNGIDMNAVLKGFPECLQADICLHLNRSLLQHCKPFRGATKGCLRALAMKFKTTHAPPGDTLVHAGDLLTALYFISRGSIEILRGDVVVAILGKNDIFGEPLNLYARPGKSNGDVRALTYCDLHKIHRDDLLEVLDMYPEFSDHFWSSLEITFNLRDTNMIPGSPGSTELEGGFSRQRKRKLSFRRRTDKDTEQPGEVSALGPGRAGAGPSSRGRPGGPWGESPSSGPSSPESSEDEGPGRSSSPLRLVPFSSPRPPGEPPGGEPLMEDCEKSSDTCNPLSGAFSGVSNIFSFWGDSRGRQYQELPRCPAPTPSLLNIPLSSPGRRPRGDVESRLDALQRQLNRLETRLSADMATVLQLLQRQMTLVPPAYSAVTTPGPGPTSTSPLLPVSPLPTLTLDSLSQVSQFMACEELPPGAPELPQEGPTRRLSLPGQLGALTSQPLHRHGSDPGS
# rat Gamma-Aminobutyric Acid Type A Receptor BDZ, alpha 6 site (GABARa6), Gabra6 (gene 29708), sequence (P30191 whole entry, looked up): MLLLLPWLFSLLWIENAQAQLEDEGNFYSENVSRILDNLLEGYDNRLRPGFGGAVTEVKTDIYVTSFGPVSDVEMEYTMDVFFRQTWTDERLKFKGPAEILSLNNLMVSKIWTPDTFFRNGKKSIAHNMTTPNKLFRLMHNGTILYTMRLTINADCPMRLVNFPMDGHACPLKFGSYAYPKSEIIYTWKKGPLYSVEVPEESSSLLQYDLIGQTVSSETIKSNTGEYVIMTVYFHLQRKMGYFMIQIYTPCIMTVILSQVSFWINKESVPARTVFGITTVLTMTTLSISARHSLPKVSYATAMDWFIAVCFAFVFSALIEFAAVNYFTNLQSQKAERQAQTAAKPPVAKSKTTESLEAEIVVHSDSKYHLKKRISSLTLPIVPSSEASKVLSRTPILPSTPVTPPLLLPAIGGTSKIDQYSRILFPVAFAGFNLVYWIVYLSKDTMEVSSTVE
# Glutamate receptor ionotropic, kainate 1 (Rattus norvegicus), sequence (P22756 whole entry, looked up): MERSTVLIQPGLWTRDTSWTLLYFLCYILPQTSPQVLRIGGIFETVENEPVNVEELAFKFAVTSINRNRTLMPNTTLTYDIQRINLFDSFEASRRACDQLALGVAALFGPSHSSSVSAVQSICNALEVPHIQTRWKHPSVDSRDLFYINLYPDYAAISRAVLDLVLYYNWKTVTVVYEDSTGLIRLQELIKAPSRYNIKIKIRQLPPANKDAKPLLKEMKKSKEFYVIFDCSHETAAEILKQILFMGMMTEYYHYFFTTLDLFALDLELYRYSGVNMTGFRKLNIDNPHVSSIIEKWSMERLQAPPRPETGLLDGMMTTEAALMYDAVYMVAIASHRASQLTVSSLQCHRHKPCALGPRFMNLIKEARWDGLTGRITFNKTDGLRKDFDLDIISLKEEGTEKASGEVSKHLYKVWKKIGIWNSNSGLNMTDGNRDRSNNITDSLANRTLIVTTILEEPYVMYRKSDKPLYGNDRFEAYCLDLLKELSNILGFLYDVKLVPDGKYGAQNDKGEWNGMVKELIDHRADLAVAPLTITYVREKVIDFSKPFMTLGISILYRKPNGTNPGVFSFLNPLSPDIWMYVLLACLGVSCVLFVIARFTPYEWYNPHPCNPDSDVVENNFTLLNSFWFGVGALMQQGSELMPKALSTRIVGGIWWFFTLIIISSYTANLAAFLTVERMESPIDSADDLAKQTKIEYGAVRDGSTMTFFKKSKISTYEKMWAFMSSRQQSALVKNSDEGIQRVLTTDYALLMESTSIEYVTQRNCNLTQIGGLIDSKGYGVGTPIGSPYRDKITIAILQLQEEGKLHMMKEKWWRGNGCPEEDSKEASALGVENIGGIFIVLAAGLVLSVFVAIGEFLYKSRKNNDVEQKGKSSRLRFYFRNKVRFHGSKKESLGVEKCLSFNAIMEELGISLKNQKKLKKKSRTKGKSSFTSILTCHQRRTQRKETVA
structure (smiles),measurement,setting,value
CCOC(=O)C(O)(c1ccc(Cl)cc1)c1ccc(Cl)cc1,AC50,[1],6.91 µM (active)
CCC(=O)O[C@H]1CC[C@H]2[C@@H]3CCC4=CC(=O)CC[C@]4(C)[C@H]3CC[C@]12C,AC50,[1],26.8 nM (active) and 48 nM (active)
CCCCCCOC(=O)c1ccccc1C(=O)OCCCCCC,outcome,[2],inactive
Oc1ccc(Cl)cc1Cl,outcome,[2],inactive
COS(=O)(=O)OC,outcome,[3],inactive
CC1=C2C[C@H]3[C@@H](CC=C4C[C@@H](O)CC[C@@]43C)[C@@H]2CC[C@]12O[C@@H]1C[C@H](C)CN[C@H]1[C@H]2C,outcome,[4],inactive
CCCCCCCCCC[N+](C)(C)CCCCCCCCCC,AC50,[4],4.34 µM (active)
O=S(=O)(O)C(F)(F)C(F)(F)C(F)(F)C(F)(F)C(F)(F)C(F)(F)F,outcome,[5],inactive
Cc1cc2c3c(c1)C(c1ccccc1)=N[C@@H](NC(=O)c1ccncc1)C(=O)N3CC2,outcome,[5],inactive
Oc1ccc(C(c2ccc(O)cc2)(C(F)(F)F)C(F)(F)F)cc1,AC50,[6],19.8 µM (active)
same,outcome,[7],inactive
O=NN(c1ccccc1)c1ccccc1,outcome,[6],inactive
O=C(NC(=O)c1cc(F)c(F)cc1Cl)Nc1cc(F)ccc1N1CCC(C(=O)O)CC1,outcome,[7],inactive

# Source: PubChem BioAssay (EPA / NIEHS)
